The values below come from PubChem BioAssay AID1775 (NMMLSC, 2009).

Each structure is given as a SMILES string. Out of some 220,000 compounds screened, about 820 (0.37%) were called active. The entries come from a sample that favours actives as a whole. A number with no mark means an inactive call. Rule as the data show it: active = fluorescence above about 47; inactive = the rest.

This experiment in a line: green autofluorescence of compounds with avidin beads – biophysical, 488/530 nm, flow cytometry, artefact control, profiling panel (AID 1775). As to conditions: compound fluorescence 488/530 nm, at 10 µM, stronger effect = higher value.
With `COC(=O)c1ccc(C2CC(=O)Nc3cc(OC)c(OC)cc32)cc1` (configuration not stated), the fluorescence (KMESF) was 19.
The same measure for `Nc1c(-c2ccc(F)cc2)cnc2ncnn12`: 76 (active); for `COc1ccc(Br)cc1C(=O)Nc1cccc(C)c1C`: 8.
The value for `CCCN(CCC)C(=S)Nc1cc(C(=O)OC)ccc1C(=O)OC` was 3.
`Cn1c(SCc2c(F)cccc2Cl)nnc1-c1cnccn1`: the fluorescence (KMESF) is 1.
As to `FC(F)Oc1ccccc1C1CC(c2ccc(Br)s2)Nc2ncnn21` (configuration not stated), the fluorescence (KMESF) was 72 (active).
Regarding `Cn1c(SCC(=O)N2CCCc3ccccc32)nc2ccccc2c1=O`, the fluorescence (KMESF) is 4.
Consider `CN1CCN(Cc2c(O)ccc3c2oc(=O)c2ccccc23)CC1`, for which the fluorescence (KMESF) is 22.
As for `CCCCN(Cc1ccccc1)C(=O)C1CCN(Cc2sccc2C)CC1`, the fluorescence (KMESF) was 5.
The same measure for `Cc1c(CN2CCCC(C(=O)c3cccc(Cl)c3)C2)c(=O)n(-c2ccccc2)n1C` (configuration not stated): 67 (active).
For `Cc1ccc(OCC(=O)Nc2nnc(-c3ccco3)s2)cc1`, the fluorescence (KMESF) is 8.
In the case of `Cc1[nH]nc(SCC(=O)NCC(C)C)c1[N+](=O)[O-]`, the fluorescence (KMESF) was 6.
Regarding `CCOC(=O)CC(NC(=O)C1c2ccccc2Oc2ccccc21)c1ccc(C)cc1` (configuration not stated), the fluorescence (KMESF) was 11.
`O=C(CC12CC3CC(CC(C3)C1)C2)NCc1ccco1`: the fluorescence (KMESF) was 11.
As for `O=C(c1ccco1)N1CCN(c2cccc(Cl)c2)CC1`, the fluorescence (KMESF) is 13.
The same measure for `CCCC1C(c2ccccc2)C(C#N)(C#N)C2(C#N)CC1(N)NC2=O` (configuration not stated): 90 (active); for `O=C(Nc1ccccc1)c1cccnc1Nc1ccccc1`: 8.
For the compound `Cc1cc(NC(=O)CSc2nccn2-c2ccc([N+](=O)[O-])cc2)no1`, the fluorescence (KMESF) was 25.
On to `COc1ccc(N2CC(C)Cn3c2nc2c3c(=O)n(Cc3ccccc3F)c(=O)n2C)c(OC)c1` (configuration not stated), for which the fluorescence (KMESF) was 54 (active).
Consider `CCCCc1nc2c(=O)[nH]c3ccccc3c2o1`, for which the fluorescence (KMESF) is 26.
Consider `O=C(c1ccc(F)cc1)N1CCC(n2nnc3ccccc32)CC1`, for which the fluorescence (KMESF) was 34.
Consider `NC(=O)N/N=C\c1cccs1`, for which the fluorescence (KMESF) was 12.
Regarding `CC1CCc2c(c3ccccc3[nH]c2=O)O1` (configuration not stated), the fluorescence (KMESF) was 57 (active).
Regarding `Cc1cc(=O)n2[nH]c(-c3sccc3-n3c(C)ccc3C)cc2n1`, the fluorescence (KMESF) was 5.
The value for `COc1ccc(CCNC(=O)C2CC3Cn4c(nc5cc(C)c(C)cc54)C3N2C)cc1` (configuration not stated) was 8.
As to `Cc1ccc(S(=O)(=O)N2CCOCC2)cc1C(=O)NC(=S)N(Cc1ccccc1)C(C)C`, the fluorescence (KMESF) was 4.
For the compound `COc1ccc(CCN2C(=O)N(c3ccc(OC)cc3)C(=O)C2CC(=O)Nc2ccc(OC)cc2)cc1` (configuration not stated), the fluorescence (KMESF) was 6.
For the compound `Oc1[nH]c2ccc(Br)cc2c1N=Nc1nn[nH]n1`, the fluorescence (KMESF) is 4.
For `C/C(=N\Nc1cccc(C(=O)O)c1)c1ccc2c(c1)Nc1ccccc1S2`, the fluorescence (KMESF) was 11.
The same measure for `O=C(CCCCCN1C(=O)c2cccc3cccc(c23)C1=O)NCc1ccco1`: 4.
Take `OCCn1c(-c2ccccc2)csc1=Nc1ccccc1`: the fluorescence (KMESF) is 3.
Regarding `COc1cccc(C(=O)Nc2ccc(N3CCCC3)cc2)c1`, the fluorescence (KMESF) was 9.
On to `CSc1ccc(CN2C(=O)NC3(CCCCCC3)C2=O)cc1`, for which the fluorescence (KMESF) is 50 (active).
For the compound `CC(=O)Nc1cccc(Oc2cc(C#N)c(C#N)cc2N2CCOCC2)c1`, the fluorescence (KMESF) is 7.
In the case of `Cc1nc2nc(SCC(=O)NCc3ccco3)nn2c(C)c1Cc1ccccc1`, the fluorescence (KMESF) is 15.
On to `COc1ccc(S(=O)(=O)N2CCCCCC2)cc1C(=O)OCC(=O)Nc1cc(C)on1`, for which the fluorescence (KMESF) was 11.
Turning to `Cc1cc(Cl)ccc1NC(=S)N1CCC(C(N)=O)(N2CCCCC2)CC1`, the fluorescence (KMESF) is 10.
The value for `CC(=O)c1cnc(-c2ccccc2)s1` was 9; that for `CCOC(=O)c1c(/N=C/c2cc(C)ccc2O)sc2c1CCC2` was 14; that for `O=C(COC(=O)Cn1cnc2ccccc2c1=O)NCc1ccccc1Cl` was 58 (active).
Consider `COc1ccc(Cl)cc1N(CC(=O)N/N=C/c1ccc(OCC(N)=O)cc1)S(C)(=O)=O`, for which the fluorescence (KMESF) was 10.
Take `C/C(=N/Nc1ccc(Cl)cc1)c1cnnc(-c2ccccc2)n1`: the fluorescence (KMESF) is 21.
With `O=C(COc1cccc(-n2cnnn2)c1)NCCC1=CCCCC1`, the fluorescence (KMESF) is 5.
With `O=C1NC2(CCCCCC2)C(=O)N1CCS(=O)(=O)Oc1ccccc1`, the fluorescence (KMESF) was 12.
Turning to `Cc1ccc(OCC(=O)Nc2ccc(-c3nnc(-c4ccco4)o3)cc2)cc1`, the fluorescence (KMESF) was 50 (active).
`COc1cccc(C(=O)N2CCCC(CCC(=O)NCc3ccc(F)c(F)c3)C2)c1` (configuration not stated): the fluorescence (KMESF) is 8.
Regarding `O=C(CCCCCn1c(=O)[nH]c2ccccc2c1=O)NCCc1c[nH]c2ccccc12`, the fluorescence (KMESF) is 14.
The value for `CCN(CC(=O)Nc1cccc(S(N)(=O)=O)c1)Cc1nc2ccccc2c(=O)[nH]1` was 7; that for `CCc1ccccc1NC(=O)Cc1cn(C)c2ccccc12` was 10.
Turning to `O=C(Nc1ccccc1Cl)c1ccccc1S(=O)(=O)c1ccccc1[N+](=O)[O-]`, the fluorescence (KMESF) is 11.
For the compound `O=C(NNS(=O)(=O)c1ccc(F)cc1)c1cnccn1`, the fluorescence (KMESF) was 10.
On to `N#Cc1ccc(N2Cc3ccccc3/C2=N/C(=O)Nc2ccc(Cl)cc2)cc1`, for which the fluorescence (KMESF) is 15.
In the case of `CCCc1nc(SCC(=O)Nc2ccc(S(=O)(=O)N(C)C)cc2)c2ccccc2n1`, the fluorescence (KMESF) was 1.
With `O=C(CSc1ccc2nnc(-c3ccccc3)n2n1)N1CCCc2ccccc21`, the fluorescence (KMESF) is 76 (active).
Regarding `O=C(Nc1ccc(-n2ccnc2P(=O)(O)c2ccccc2)cc1)c1ccccc1Br`, the fluorescence (KMESF) is 81 (active).
As to `O=C(NCc1csc(-c2cccs2)n1)C1CC1`, the fluorescence (KMESF) was 2.
As to `Cc1ccc2nc(-c3cccnc3)c(NC3CCCC3)n2c1`, the fluorescence (KMESF) was 9.
On to `CN(C)c1ccc(/C=C/C(=O)c2ccc(C(C)(C)C)cc2)cc1[N+](=O)[O-]`, for which the fluorescence (KMESF) was 57 (active).
With `CC(=O)Nc1ccc(NC(=O)COc2ccccc2C(=O)Nc2cccc(Cl)c2Cl)cc1`, the fluorescence (KMESF) is 14.
In the case of `COc1ccc(NC(=O)C2C3C=CC(C3)C2C(=O)NCc2ccccn2)c(OC)c1` (configuration not stated), the fluorescence (KMESF) was 27.
Consider `COc1ccc(NC(=O)Cn2c(=O)n(Cc3ccco3)c(=O)c3ccccc32)cc1`, for which the fluorescence (KMESF) was 36.
For the compound `Cc1ccc(NC(=O)Nc2nnc(-c3ccncc3)s2)cc1`, the fluorescence (KMESF) is 6.
As for `CC(C)Cn1cnc2c1c(=O)n(CC(O)c1ccccc1)c(=O)n2CC(C)C` (configuration not stated), the fluorescence (KMESF) was 67 (active).
The value for `COc1cc(CO)c(C2(CO)CCCC2)cc1OC` was 36; that for `Cc1cs/c(=N\N=C\c2ccc(O)cc2)n1Cc1ccco1` was 7.
Regarding `O=C(COC(=O)Cn1cnc2ccccc2c1=O)NCC12CC3CC(CC(C3)C1)C2`, the fluorescence (KMESF) is 5.
In the case of `Cc1ccc(N/C=C/C(=O)c2ccccc2)cc1C`, the fluorescence (KMESF) was 14.
Consider `Cc1ccc(NC(=O)c2cccnc2C(=O)Nc2ccc(C)cc2)cc1`, for which the fluorescence (KMESF) was 10.
On to `COc1cc2c(cc1OC)C(c1ccc(C)o1)CC(=O)N2` (configuration not stated), for which the fluorescence (KMESF) was 22.
The value for `Nc1c(-c2ccc(F)cc2)cnn1C1CCS(=O)(=O)C1` (configuration not stated) was 7; that for `COCCCn1c(-c2cccs2)nc2nc3ccccc3nc21` was 6; that for `c1ccc2c(CSCc3nc4ccccc4[nH]3)cccc2c1` was 9.
The same measure for `O=C(COC(=O)CCC(=O)c1cccs1)NCc1ccco1`: 9; for `CC(=O)N/N=C(\C)c1ccc(Br)cc1Br`: 173 (active).
Turning to `CC(CO)(CO)NC(=O)c1ccc(=O)[nH]n1`, the fluorescence (KMESF) is 4.
Consider `CCOC(=O)N1CCN(c2cc(C)c([N+](=O)[O-])cc2F)CC1`, for which the fluorescence (KMESF) was 7.
The value for `COc1ccc(CCNC(=O)CN(c2ccccc2)S(C)(=O)=O)cc1` was 9; that for `Cn1c(=O)c2c(ncn2CCc2ccccc2)n(C)c1=O` was 11.
Regarding `Cc1ccc(CN2C(=O)N/C(=C/c3cc(C)n(-c4ccccn4)c3C)C2=O)cc1`, the fluorescence (KMESF) is 16.
On to `COC(=O)c1ccc(S(=O)(=O)N(CCO)Cc2ccccc2)n1C`, for which the fluorescence (KMESF) was 6.
The same measure for `CC(C)(C)OC(=O)N/N=C/c1cn(-c2ccccc2)nc1-c1cccnc1`: 13; for `COC(=O)c1ccccc1OCC(=O)N1CCN(c2ccc(Cl)cc2)CC1`: 189 (active).
With `Fc1ccc(Cn2nnnc2C(c2cccs2)N2CCCCCC2)cc1` (configuration not stated), the fluorescence (KMESF) is 62 (active).
`CC(C)Cn1c(CN(Cc2ccccc2)Cc2ccccc2)nc2c1c(=O)n(C)c(=O)n2C`: the fluorescence (KMESF) was 8.
Regarding `O=C(NCc1cccs1)c1ccc(Br)o1`, the fluorescence (KMESF) was 12.
The same measure for `Cc1nc2c(-c3ccc(F)cc3)c(C)nn2c(C)c1CCC(=O)NCc1ccco1`: 6; for `CCN1CCN(Cc2c(O)ccc3c(=O)c(-c4ccc(OC)c(OC)c4)c(C(F)(F)F)oc23)CC1`: 16; for `Cc1ccccc1CS(=O)(=O)CC1(O)CCN(C(=O)c2cccc(C(F)(F)F)c2)CC1`: 88 (active).
The value for `O=C(N/N=C/c1cccc2cccnc12)[C@H]1C[C@@H]1c1ccccc1` was 4.
Take `CCOC(=O)c1sc(/N=C/Nc2nc(C)c(C(=O)OCC)s2)nc1C`: the fluorescence (KMESF) was 54 (active).
`CCOC(=O)c1oc2c(CN3CCN(C)CC3)c(O)ccc2c(=O)c1-c1ccc(Br)cc1`: the fluorescence (KMESF) is 189 (active).
The value for `CC(=O)NCC(=O)N(Cc1ccco1)C1(C(=O)NC2CCCC2)CCCCC1` was 6.
In the case of `COc1cc(NC(=S)NNC(=O)CC(C)C)c(OC)cc1Cl`, the fluorescence (KMESF) was 13.
On to `COC/C=C/C1=CC2=CC(=O)C(C)(OC(=O)CCC(=O)OC)C(=O)C2=CO1` (configuration not stated), for which the fluorescence (KMESF) was 10.
Regarding `COc1cc(C(=O)NCc2nnc(SCC(=O)Nc3nc4ccc(C)cc4s3)o2)cc(OC)c1OC`, the fluorescence (KMESF) is 19.
For `O=C(COc1ccc(Cl)cc1)N1CCN(c2cccc(C(F)(F)F)c2)CC1`, the fluorescence (KMESF) was 20.
`O=C1CC(Cc2ccc(Cl)cc2)C(=O)N1c1cc(Cl)ccn1` (configuration not stated): the fluorescence (KMESF) is 3.
As for `Cn1c(CCC(=O)OCC(=O)NCc2ccccc2Cl)nc(=O)c2ccccc21`, the fluorescence (KMESF) is 21.
On to `O=C(NC1CC1)c1cccc(Br)c1`, for which the fluorescence (KMESF) is 4.
As for `CCNC(=O)CCc1nc(-c2ccc(C)cc2)no1`, the fluorescence (KMESF) was 4.
Regarding `O=C(/C=C/Nc1ccccc1)c1cnc(-c2ccccc2)s1`, the fluorescence (KMESF) is 49 (active).
Consider `CC1=CC(=C(C#N)c2nc3ccccc3s2)C=C(C)N1c1ccc(F)cc1F`, for which the fluorescence (KMESF) was 9.
In the case of `O=C(NC1CC1)c1ccc(-c2ccccc2)cc1`, the fluorescence (KMESF) is 11.
For the compound `O=C(NCCCc1ccccc1)C1CCC(CNc2c(N3CCCCC3)c(=O)c2=O)CC1` (configuration not stated), the fluorescence (KMESF) was 7.
The same measure for `CN(CC(=O)NC1CCCCC1)S(=O)(=O)c1cccc2cccnc12`: 118 (active); for `Cc1c(NC(=S)Nc2ccccc2)c(=O)n(-c2ccccc2)n1C`: 4.
Consider `CCOC(=O)c1cc2c(=O)[nH]c(C(Cl)(Cl)Cl)nc2o1`, for which the fluorescence (KMESF) was 5.
